Measurements reported in PubChem BioAssay (Tox21).
Records with an inconclusive call do not appear. Unmarked numbers belong to inactive results. Activity calls are given as the source filed them. Calls come from the whole dose curve; as a rule, active = well fitted activation curve with a large enough effect in the signal ratio in the repeat runs (not every such curve was filed as active); inconclusive = weak or mixed curves, or effect the other way; inactive = no such curve, though single readings can be large or run the other way; the % refers to the signal ratio.

Assay: qHTS assay for small molecule agonists of the antioxidant response element (ARE) signaling pathway (AID 743202)
Conditions: HepG2 ARE-bla reporter, beta-lactamase FRET, 16 h; series mostly up to 73.3 µM; activation: at the top concentration
From the text: U.S. Tox21 Program National Center for Advancing Translational Sciences [NCATS] NIH Chemical Genomics Center [NCGC] U.S. Environmental Protection Agency [EPA] National Institutes of Environmental Health Sciences [NIEHS] National Toxicology Program [NTP] U.S. Food and Drug Administration [FDA] Tox21 Assay Overview: Oxidative stress has been implicated in the pathogenesis of a variety of diseases ranging from cancer to neurodegeneration. The antioxidant response element (ARE) signaling pathway plays an important role in the amelioration of oxidative stress. The CellSensor ARE-bla HepG2 cell line (Invitrogen) can be used for analyzing the Nrf2/antioxidant response signaling pathway. Nrf2 (NF-E2-related factor 2) and Nrf1 are transcription factors that bind to AREs and activate these genes. The CellSensor ARE-bla Hep G2 cell line contains a beta-lactamase reporter gene under control of the Antioxidant Response Element (ARE) stably integrated into HepG2 cells. The activation of the report gene under culture conditions can be detected by fluorescence intensity. This cell line has been used to screen the Tox21 10K compound library to identify agonists that induce oxidative stress.
Tox21 Assay Protocol Summary: The ARE-bla cells were dispensed at 2,000 cells/5 ul/well in 1536-well black wall/clear bottom plates using a Multidrop dispenser. After the assay plates were incubated at a 37 C/5% CO2 incubator for 5 hours, 23 nL of compounds dissolved in DMSO, positive controls or DMSO only was transferred to the assay plate by a pin tool. The plates were incubated at 37 C for 16 hours. After 1 uL of LiveBLAzer B/G FRET substrate was added using a Flying Reagent Dispenser, the plates were incubated at room temperature for 2 hours, and fluorescence intensity was measured by an Envision plate reader.
% is set by controls: 0 for no effect and ±100 for the full control effect; potency is the fitted concentration of half-maximal effect.

SMILES	activation	Potency
CCOC(=O)c1ncn2c1CN(C)C(=O)c1c(I)cccc1-2	10.8%	
CC(C)(C)c1cc(O)ccc1O		3.86 µM (active)
C=C1C[C@@H]2[C@H](CC[C@]3(C)C(=O)CC[C@@H]23)[C@@]2(C)C=CC(=O)C=C12		2.66 µM (active)
CCOC(=O)C(SP(=S)(OC)OC)c1ccccc1 (stereo not given)	12.3%	
CCC1(c2ccccc2)C(=O)N(COC)C(=O)N(COC)C1=O	-10.3%	
COc1cc(CC(C)N)cc(OC)c1OC (stereo not given)	-7.7% [at 94.8 µM]	
CC1NCCOC1c1ccccc1 (stereo not given)	3.61%	
CCN(CCO)CCn1c(Cc2ccccc2)nc2c1c(=O)n(C)c(=O)n2C	-2.46%	
CCOc1cc(OP(=S)(OC)OC)nc(CC)n1	4.35%	
O=P(O)(O)CN(CP(=O)(O)O)CP(=O)(O)O	-5.85% [at 34.3 µM]	
C=CCCC#N	-12.3%	
O=C(O)C(Cl)Br (stereo not given)		4.91 µM (active)
NNC(N)=O	-2.11% [at 94.8 µM]	
N[C@@H]1C[C@H]1c1ccccc1	-2.49%	
CS(=O)(=O)Cl	7.26% [at 94.8 µM]	
CCCC[N+](=O)[O-]	-3.87%	
CN1COCN(Cc2cnc(Cl)s2)/C1=N\[N+](=O)[O-]	-3.08%	
S=C=S	6.75%	
NCC1(CC(=O)O)CCCCC1	-0.763%	
Brc1c(Br)c(Br)c(Br)c(Br)c1Br	-11.1% [at 8.36 µM]	

SMILES	activation	Potency
C#CCOC(=O)/C=C(C)/C=C/CC(C)CCCC(C)C (stereo not given)	3.53%	
O=c1[nH]oc2c1CCNC2	-1.65%	
CCC(=O)OC1(c2ccccc2)CCN(C)CC1	6.27% [at 94.8 µM]	
O=C(Cl)OCc1ccccc1	1.38% [at 94.8 µM]	
c1cncc([C@@H]2CCCCN2)c1	0.809%	
CCOC(=O)NC(C)(C)Cc1ccc(Cl)cc1	-5.01%	
CC(=NC#N)N(C)Cc1ccc(Cl)nc1	-2.99%	
C=C(Cl)CCl	-7.74%	
ClCCCCCCCl	-5.08%	
CC(=O)CN(CC(C)=O)N=O	-14%	
Cc1ccc2cc(C)ccc2c1	-15%	
C#CC(C)(C)O	-9.01% [at 94.8 µM]	
COc1ccccc1OC	0.859%	
NC(=O)CS(=O)C(c1ccccc1)c1ccccc1 (stereo not given)	5.15%	
O=CCCl	9.26%	
COc1ccc(CN2CCNCC2)c(OC)c1OC	-6.21%	
N#CN=C1SCCN1Cc1ccc(Cl)nc1	-6.67%	
N#CN	3.4% [at 260 µM]	
CCC(CC)(CNC(=O)CCCO)c1cccc(OC)c1	-1.72%	
COc1cccc([C@@]2(O)CCCC[C@@H]2CN(C)C)c1	0.143%	
